Results: PubChem BioAssay AID2073 (Sanford-Burnham Center for Chemical Genomics, 2009)
Several values for one entry are separate records, joined by “and”; a condition that tells them apart may be missing. Equal values may be shown once. About 570 (0.2%) of roughly 290,000 compounds were called active. About 1% were inconclusive and are not listed. No stated cut-off is given here; in the data, active means inhibition mostly above about 51% (no sharp cut-off); inconclusive means no clear call, values can overlap the other calls; inactive means mostly below about 53%. The list comes from a sample in which actives are over-represented; it also holds similar structures and randomly drawn compounds.

Biological target: Voltage-dependent N-type calcium channel subunit alpha-1B (Homo sapiens) (UniProt Q00975)
Experiment: disruptors of CaV2.2 binding to Mint1 – biochemical, HTRF (AID 2073)
Conditions: HTRF protein-protein interaction, Mint1-CaV2.2, at 20 µM, stronger effect = higher value
[1] = measured here: average of repeat tests

Voltage-dependent N-type calcium channel subunit alpha-1B (Homo sapiens), sequence (Q00975 whole entry, looked up): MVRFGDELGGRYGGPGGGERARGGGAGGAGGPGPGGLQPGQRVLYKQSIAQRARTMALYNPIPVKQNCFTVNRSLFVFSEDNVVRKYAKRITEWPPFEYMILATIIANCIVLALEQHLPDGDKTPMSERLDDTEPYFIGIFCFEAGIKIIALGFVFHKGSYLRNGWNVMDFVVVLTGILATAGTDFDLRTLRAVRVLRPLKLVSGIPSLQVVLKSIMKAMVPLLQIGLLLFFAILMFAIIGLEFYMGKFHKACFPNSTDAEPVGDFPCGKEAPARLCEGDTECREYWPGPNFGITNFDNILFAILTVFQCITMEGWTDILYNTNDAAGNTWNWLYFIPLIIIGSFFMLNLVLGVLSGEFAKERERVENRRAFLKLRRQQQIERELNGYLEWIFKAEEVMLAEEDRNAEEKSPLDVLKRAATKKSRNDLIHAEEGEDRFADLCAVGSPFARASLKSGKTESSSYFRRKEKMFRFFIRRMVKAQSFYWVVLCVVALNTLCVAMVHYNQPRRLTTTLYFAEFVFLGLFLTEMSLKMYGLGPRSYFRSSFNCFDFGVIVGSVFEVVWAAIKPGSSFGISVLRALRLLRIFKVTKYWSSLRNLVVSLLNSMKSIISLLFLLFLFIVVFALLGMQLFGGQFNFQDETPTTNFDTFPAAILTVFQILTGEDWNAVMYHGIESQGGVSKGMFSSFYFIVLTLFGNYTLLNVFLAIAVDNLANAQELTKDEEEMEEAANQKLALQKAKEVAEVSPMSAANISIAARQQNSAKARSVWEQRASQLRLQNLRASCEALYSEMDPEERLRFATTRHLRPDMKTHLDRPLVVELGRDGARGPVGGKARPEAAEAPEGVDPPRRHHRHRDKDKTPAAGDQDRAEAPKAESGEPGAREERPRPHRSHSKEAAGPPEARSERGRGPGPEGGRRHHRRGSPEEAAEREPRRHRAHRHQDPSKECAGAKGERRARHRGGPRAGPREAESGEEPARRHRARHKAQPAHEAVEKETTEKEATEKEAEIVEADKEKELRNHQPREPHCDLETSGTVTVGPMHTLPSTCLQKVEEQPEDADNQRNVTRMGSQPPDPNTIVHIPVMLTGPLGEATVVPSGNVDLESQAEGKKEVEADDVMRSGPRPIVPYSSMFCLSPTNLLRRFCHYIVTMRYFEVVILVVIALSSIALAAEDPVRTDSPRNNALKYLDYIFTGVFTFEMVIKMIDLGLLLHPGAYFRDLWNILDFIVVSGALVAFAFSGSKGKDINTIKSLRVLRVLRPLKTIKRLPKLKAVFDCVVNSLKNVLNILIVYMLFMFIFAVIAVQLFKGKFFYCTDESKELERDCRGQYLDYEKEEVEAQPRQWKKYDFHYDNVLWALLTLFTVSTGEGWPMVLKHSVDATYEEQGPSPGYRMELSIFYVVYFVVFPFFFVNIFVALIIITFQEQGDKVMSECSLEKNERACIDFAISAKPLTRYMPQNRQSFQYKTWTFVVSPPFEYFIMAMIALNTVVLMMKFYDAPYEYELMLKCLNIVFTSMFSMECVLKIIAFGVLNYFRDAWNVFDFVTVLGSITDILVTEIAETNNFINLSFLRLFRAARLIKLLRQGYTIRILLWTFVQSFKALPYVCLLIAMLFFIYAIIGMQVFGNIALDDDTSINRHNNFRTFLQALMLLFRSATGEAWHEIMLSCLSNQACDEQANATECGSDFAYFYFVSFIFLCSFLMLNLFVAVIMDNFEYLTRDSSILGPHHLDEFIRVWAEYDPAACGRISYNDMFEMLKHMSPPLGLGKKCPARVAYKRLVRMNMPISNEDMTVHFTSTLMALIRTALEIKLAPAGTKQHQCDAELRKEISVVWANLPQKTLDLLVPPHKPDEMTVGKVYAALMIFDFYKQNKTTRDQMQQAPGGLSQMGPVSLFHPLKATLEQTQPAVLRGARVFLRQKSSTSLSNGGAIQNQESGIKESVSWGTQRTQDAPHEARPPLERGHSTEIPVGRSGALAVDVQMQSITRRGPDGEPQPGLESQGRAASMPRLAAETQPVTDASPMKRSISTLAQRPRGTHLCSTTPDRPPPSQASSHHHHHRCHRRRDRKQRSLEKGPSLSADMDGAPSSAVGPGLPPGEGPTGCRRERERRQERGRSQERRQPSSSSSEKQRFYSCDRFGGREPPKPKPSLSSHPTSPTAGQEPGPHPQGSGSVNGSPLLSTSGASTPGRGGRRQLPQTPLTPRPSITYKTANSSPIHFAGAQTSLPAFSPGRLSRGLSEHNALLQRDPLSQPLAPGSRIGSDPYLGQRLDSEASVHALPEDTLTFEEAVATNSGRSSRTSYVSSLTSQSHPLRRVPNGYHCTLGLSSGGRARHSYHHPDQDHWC

N=C1S/C(=C\c2ccc(-c3cccc(Cl)c3)o2)C(=O)N1c1nccs1
inhibition: 35.6% (inactive)

Clc1ccc(N=c2ssnc2Cl)cc1
inhibition: -17.4% (inactive)

O=C1c2ccccc2C(=O)N1c1ccc(-c2nc3ccccc3o2)cc1
inhibition: 67.9% (active)

COc1ccc(-n2nc(C(=O)NCC(=O)NCc3ccc(F)cc3)c3ccccc3c2=O)cc1
inhibition: 8.9% (inactive)

COc1ccccc1NC(=O)c1c(NC(=O)CCC(=O)O)sc2c1CCCCC2
inhibition: 25% (inactive)

Cc1ccc(NC(=O)c2ccccc2)cc1
inhibition: -4.2% (inactive)

Cc1ccc(NC(=O)c2cc(-c3ccc(C)c(C)c3O)n[nH]2)cc1C
inhibition: 12.1% (inactive)

O=C(COC(=O)c1cccs1)NCc1ccco1
inhibition: -0.7% (inactive)

Cc1ccc(/C=C/C2=Cc3c(sc(NC(=O)CSc4n[nH]c(N)n4)c3C#N)C(C)(C)C2)o1
inhibition: 61.1% (active)

CC(=O)N1CCC(C(=O)N2CCN(S(=O)(=O)c3cccs3)CC2)CC1
inhibition: 0.1% (inactive)

O=C(O)c1cc(C(=O)O)cc(-c2ccc(/C=c3/sc4nc5ccccc5n4c3=O)o2)c1
inhibition: 67% (active)

N#Cc1c(Nc2ccccc2)c(/C=N/NCCO)c[nH]c1=O
inhibition: -20.2% (inactive)

COc1ccc(CN2C(=O)Cc3c2nc(N)c2c(N)nc(N4CCCCC4)c(C#N)c32)cc1
inhibition: 24.2% (inactive)

CN(C)c1nc(=NCc2ccco2)ss1
inhibition: 67.8% (active)

CCOC(=O)c1sc2nc3c(SCC(=O)O)cc(C(=O)c4ccccc4O)cn3c(=O)c2c1C
inhibition: 53.3% (active)

N#CC1=C2SCN(Cc3ccccc3)CN2C(=O)CC1c1ccccc1F (configuration not stated)
inhibition: 85.9% (inactive) | inhibition [1]: 29.1%

Cc1ccn2c(Nc3ccccc3)c(-c3ccccn3)nc2c1
inhibition: 21.1% (inactive)

CC(=O)CC1(O)C(=O)Nc2ccccc21 (configuration not stated)
inhibition: 33.4% (inactive)

CCCn1cnc2cc(NC(=O)c3ccco3)ccc21
inhibition: 10.4% (inactive)

NC(=O)c1ccccc1NC(=O)CN1CCOCC1
inhibition: -0.5% (inactive)

CC(=O)Oc1ccc2c(=O)c(/C=N/c3cc(=O)[nH]c(=S)[nH]3)coc2c1
inhibition: 23.2% (inactive)

COc1cccc(-c2nc(NCc3cccnc3)c3ccccc3n2)c1O
inhibition: 14.2% (inactive)

Cc1ccc(NS(=O)(=O)c2cc([N+](=O)[O-])ccc2N/N=C/c2sc(N3CCOCC3)nc2-c2ccccc2)c(C)c1
inhibition: 31.1% (inactive)

COc1ccc(-c2cc(-c3ccccc3)nc(=O)[nH]2)cc1
inhibition: 0.5% (inactive)

Cc1nc2c(c(=O)n1Cc1ccco1)c1nc3ccccc3nc1n2Cc1ccccc1
inhibition: 50.6% (active)

CCOC(=O)c1cc(NC(=O)CCC(=O)O)ccc1N1CCCCC1
inhibition: 19.3% (inactive)

O=C(Nc1ncc2c(n1)CC(c1ccco1)CC2=O)c1ccccc1 (configuration not stated)
inhibition: 33.5% (inactive)

CCCCOc1ccc(Cl)cc1CSc1nnc(C)n1N
inhibition: -4.8% (inactive)

CCC1Oc2ccc(C)cc2N(CC(=O)N(Cc2cccnc2)Cc2ccc(C)o2)C1=O (configuration not stated)
inhibition: 52.5% (active)

COc1ccc(C(NC(=O)CC(C)C)c2c(O)ccc3ccccc23)cc1 (configuration not stated)
inhibition: 15.2% (inactive)

Nc1ccc2c(c1)C/C(=C/c1ccco1)C2=O
inhibition: 87.9% (active)

COc1cccc(C(=O)NC2CC3CCCC(C2)N3CC(=O)Nc2ccc(N(C)C)cc2)c1 (configuration not stated)
inhibition: -12.2% (inactive)

CCC1Oc2ccc(C)cc2N(CC(=O)N(Cc2cccnc2)Cc2cccc(F)c2)C1=O (configuration not stated)
inhibition: -3.3% (inactive)

CCn1cc(C(=O)O)c(=O)c2cc(F)c(N/N=C/c3ccccc3[N+](=O)[O-])cc21
inhibition: 58.8% (active)

CCOC(=O)N1CCN(C(=O)CSCc2ccccc2C)CC1
inhibition: -5.4% (inactive)

CCn1c(SCC(=O)NC2CCCCC2)nnc1C(C)NC(=O)c1ccccc1F (configuration not stated)
inhibition: 8.6% (inactive)

S=C(Nc1cccnc1)Nc1cccc2cnccc12
inhibition: 79.7% (inactive) | inhibition [1]: 4.7%

COc1cc(/C=N/n2cnnc2)ccc1OC(=O)c1ccco1
inhibition: 1.6% (inactive)

Cc1c(CC(=O)NCC(=O)NCC(=O)O)c(=O)oc2cc3c(cc12)CCC(C)(C)O3
inhibition: 16.3% (inactive)

O=C1N/C(=C/c2ccc(N3CCOCC3)o2)C(=O)N1c1ccccc1
inhibition: 44.8% (inactive)

O=C(NNc1nc(-c2ccccc2)cs1)c1ccccc1
inhibition: -28.9% (inactive)

O=C(Nc1cccc(S(=O)(=O)N2CCOCC2)c1)c1c2c(nc3ccccc13)CCC2
inhibition: 56% (active)

O=S(=O)(c1ccc(Cl)cc1)N1CCCCCC1
inhibition: 13.9% (inactive)

COc1ccc(N2C(=O)NC(=O)C2=O)cc1
inhibition: -3.9% (inactive)

CC1CCN(CC(=O)Nc2cccc(Cl)c2)CC1
inhibition: -2.2% (inactive)

O=c1oc2c(CN3CCN(CCO)CC3)c(O)ccc2cc1-c1ccccn1
inhibition: 30.4% (inactive)

Nc1c(C(=O)Nc2ccccc2)sc2nc3c(c(-c4ccco4)c12)CCCC3
inhibition: 2.1% (inactive)

Cc1ccc2c(COC(=O)c3ccc(NC(=O)CC#N)cc3)cc(=O)oc2c1C
inhibition: 57.8% (inactive) | inhibition [1]: 36.4%

O=C(O)Cn1c(O)c(C=Nc2ccccc2)sc1=S
inhibition: -17.7% (inactive) and -1.2% (inactive)

COc1cccc(C2CC(=O)N3CN(c4ccccc4F)CSC3=C2C#N)c1 (configuration not stated)
inhibition: 75.5% (inactive) | inhibition [1]: 31%

O=C(Nc1nnc(C2CC2)s1)C1CC(=O)N(c2ccc3c(c2)OCCO3)C1 (configuration not stated)
inhibition: 12.6% (inactive)

COc1ccc(NS(=O)(=O)c2ccc3c(c2)[C@H]2C=CC[C@H]2[C@@H](c2ccc(C(=O)O)cc2)N3)cc1
inhibition: 20.2% (inactive)

CCn1c(=O)cc(OCC(=O)Nc2ccc3c(c2)OCCO3)c2ccccc21
inhibition: 21.8% (inactive)

CCCOC(=O)/C(=C\C=C\c1ccco1)NC(=O)c1ccccc1
inhibition: 66.6% (active)

CN(Cc1c(C(=O)N2CCCCCCC2)nc2ccc(Cl)cn12)C1CCOC1 (configuration not stated)
inhibition: -10% (inactive)

COCCSc1nnc(NC(=O)c2ccc3c(c2)OCO3)s1
inhibition: 3.7% (inactive)

CS(=O)(=O)C1=NSC2=NC(=O)/C(=C\c3cccn3-c3ccc(Cl)cc3)C(=N)N21
inhibition: 24.5% (inactive)

O=C(O)/C=C/C(=O)NCc1csc2ccccc12
inhibition: -5% (inactive)

NC(=O)c1ccc2nc(-c3ccccc3)c(-c3ccccc3)nc2c1
inhibition: 4.7% (inactive)

COc1ccc(NC(=O)c2c(NC(=O)CCC(=O)O)sc3c2CCCCC3)cc1
inhibition: 63.8% (inactive) | inhibition [1]: 9.3%

Cc1ccc2c(Cl)cc(Cl)c(OCC(=O)NCc3ccco3)c2n1
inhibition: 56.6% (active)

CC(=O)CN1C(=O)NC(c2ccccc2)(c2ccccc2)C1=O
inhibition: 12.2% (inactive)

Cc1ccc(C)c(N2CCN(C(=O)CCn3c(=S)[nH]c4cc5c(cc4c3=O)OCO5)CC2)c1
inhibition: 4.3% (inactive)

CCOC(=O)c1nc2sc3c(c2c(=O)[nH]1)CCCC3
inhibition: 29.6% (inactive) and 12.3% (inactive)

CN(C)[C@@H]1C(=O)C(C(N)=O)=C(O)[C@@]2(O)C(=O)C3=C(O)c4c(O)ccc(Cl)c4[C@@H](O)[C@H]3C[C@@H]12
inhibition: 56.1% (active)

O=C(NN1C(=O)C2C3C=CC(C3)C2C1=O)c1ccncc1 (configuration not stated)
inhibition: 5.7% (inactive)

O=c1cc(O)c2sc(Nc3ccc(Cl)c(F)c3)nc2[nH]1
inhibition: 66.1% (inactive) | inhibition [1]: 31.6%

CC1=Nc2nc(N3CCCCC3)c(C#N)c3c4c(nc(c23)N1)N(c1ccc(C(C)C)cc1)C(=O)C4
inhibition: 54.8% (active)

CN(C)CCNc1nc2c(c(=O)[nH]c(=O)n2C)n1CC(O)COc1ccc(Cl)cc1 (configuration not stated)
inhibition: -3% (inactive)

Cc1ccc(NC(=O)Cn2sc3nc(C)cc(C)c3c2=O)c(Cl)c1
inhibition: 70.3% (active)

CCOc1ccc(Oc2c(C)oc3cc(O)ccc3c2=O)cc1
inhibition: 15.1% (inactive)

O=C(N/N=C/c1ccc([N+](=O)[O-])o1)c1cn(-c2ccccc2)nc1-c1ccccc1
inhibition: 60.4% (inactive) | inhibition [1]: 2.1%

O=C(/C=C/c1ccccc1)Nc1nc(-c2ccncc2)cs1
inhibition: 54.1% (active)

COc1ccc(C2CC(=O)N3CN(Cc4ccco4)CSC3=C2C#N)cc1 (configuration not stated)
inhibition: 76.3% (inactive) | inhibition [1]: 19.2%

CCCCNc1nc2ccccc2nc1Cl
inhibition: 4.6% (inactive)

O=C1NC(=O)/C(=C/c2ccc(N3CCOCC3)o2)N1
inhibition: 52.2% (inactive) | inhibition [1]: 3.9%

COc1ccc(N/C(=N/c2nc(C)cc(C)n2)NC(=O)c2ccccc2)cc1
inhibition: 8.5% (inactive)

O=[N+]([O-])c1ccc(-c2cnc3ccccc3n2)cc1
inhibition: 6.2% (inactive)

O=c1c2c(nc3nc(NCc4cccc5ccccc45)[nH]n13)CCC2
inhibition: 4.9% (inactive)

Cc1ccccc1NC(=S)NCc1cccs1
inhibition: 5.6% (inactive)

O=C1C2C3C=CC(C3)C2C(=O)N1c1n[nH]c(-c2ccccc2)n1 (configuration not stated)
inhibition: 11% (inactive)

CCOC(=O)c1cc2c(=O)n3ccccc3nc2n(Cc2ccco2)c1=NC(=O)c1ccc(OC)cc1
inhibition: 33.1% (inactive)

O=C(OCc1cc(=O)n2c(n1)sc1ccccc12)c1cccc(O)c1
inhibition: 19.1% (inactive)

COc1ccc(CCNC(=O)CCN2C(=O)[C@@H]3Cc4ccccc4CN3C2=O)cc1
inhibition: -3.7% (inactive)

CCC(C)(C)n1nnnc1C(c1cc2ccc(OC)cc2[nH]c1=O)N1CCc2ccccc21 (configuration not stated)
inhibition: 19.3% (inactive)

COc1cc(/C=C2\SC(=N)N(c3ccc4c(c3)OCO4)C2=O)cc(OC)c1O
inhibition: -8.5% (inactive)

CCN(CC)CCN(C(=O)c1ccc2c(c1)OCCO2)c1nc2ccc(C)cc2s1
inhibition: -5.5% (inactive)

COc1ccc(N2Cc3ccc(C(=O)N/N=C\c4ccc(O)cc4O)cc3C2)cc1
inhibition: 68.9% (inactive) | inhibition [1]: 29.4%

O=C(O)C1CCC(N2C(=O)c3cccc([N+](=O)[O-])c3C2=O)CC1 (configuration not stated)
inhibition: 5.9% (inactive)

CN(C)c1ccc(O)c2c1CC1CC3[C@@H](N(C)C)C(=O)C(C(N)=O)=C(O)[C@]3(O)C(=O)C1=C2O (some centres not stated)
inhibition: 22.3% (inactive)

COc1cc(C(=O)NS(=O)(=O)c2ccccc2C)ccc1Cc1cn(C)c2ccc(NC(=O)OC3CCCC3)cc12
inhibition: 51.7% (active)

Cc1ccc(/C=C2\SC(=S)N(/N=C/c3cc([N+](=O)[O-])ccc3O)C2=O)o1
inhibition: 73.2% (active)
